Assay results: the supplement of paper PMC4206461
Unmarked numbers belong to inactive results.

What was measured:
[1] = test system: Pseudomonas aeruginosa PA14 dppA1-A5 penta mutant + pBBR5.DppA1 (PA14_58350); test: respiration area under curve with compound as sole nitrogen source, 24 h (OmniLog AUC (arbitrary units)); higher = more respiration / better utilisation as nitrogen source, active = 2000 or more
Protocol: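 Biolog Phenotype MicroArray plates PM6-PM8: each di/tripeptide is the sole nitrogen source. Tetrazolium reduction was read in the OmniLog for 24 h at 37°C and summarised as area under the respiration curve (arbitrary units). Values below 2000 count as no respiration. Strain is the SBP penta mutant complemented with DppA1 on a plasmid under its native promoter. Lys/His/Cys peptides are excluded.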

[2] = test system: Pseudomonas aeruginosa PA14 wild type; test: as above
Protocol: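 Biolog Phenotype MicroArray plates PM6-PM8: each di/tripeptide is the sole nitrogen source (IF-0 medium with succinate/ferric citrate and dye mix A). Tetrazolium reduction was read in the OmniLog every 15 min for 24 h at 37°C and summarised as area under the respiration curve (arbitrary units). The paper counts values below 2000 as no respiration and above 8000 as solid respiration. Replicate datasets are averaged.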

[3] = test system: Pseudomonas aeruginosa PA14 dppBCDF deletion mutant; test: respiration area under curve with compound as sole nitrogen source, 24 h (OmniLog AUC (arbitrary units)); higher = more respiration / better utilisation as nitrogen source, active = 2000 or more; extreme values may be limits of the assay
Protocol: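 Biolog Phenotype MicroArray plates PM6-PM8: each di/tripeptide is the sole nitrogen source. Tetrazolium reduction was read in the OmniLog every 15 min for 24 h at 37°C and summarised as area under the respiration curve (arbitrary units). Values below 2000 count as no respiration. Strain is the dipeptide ABC transporter deletion mutant.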

SMILES	respiration area under curve [1]	respiration area under curve [2]	respiration area under curve [3]
CC[C@H](C)[C@H](N)C(=O)N1CCC[C@H]1C(=O)O (plate: PM6)	5060 (active)	7460 (active)	0
NCC(=O)N[C@@H](Cc1c[nH]c2ccccc12)C(=O)O (plate: PM6)	49.2	755	0
C[C@H](NC(=O)CNC(=O)CN)C(=O)O (plate: PM8)	4350 (active)	11300 (active)	102
CSCCC(N)C(=O)NC(CCCN=C(N)N)C(=O)O (stereo not given) (plate: PM7)	13200 (active)		13000 (active)
N[C@@H](Cc1ccccc1)C(=O)N[C@@H](CO)C(=O)O (plate: PM7)	6540 (active)		1830
NC(=O)CC[C@H](NC(=O)[C@@H](N)CC(=O)O)C(=O)O (plate: PM8)	7700 (active)		5.25
N[C@@H](Cc1ccccc1)C(=O)NCC(=O)O (plate: PM7)	6420 (active)		872
NC(Cc1c[nH]c2ccccc12)C(=O)NC(Cc1ccccc1)C(=O)O (stereo not given) (plate: PM7)	365		14.8
C[C@@H](N)C(=O)NCC(=O)NCC(=O)O (plate: PM8)	46.7	211	0
CC[C@H](C)[C@H](NC(=O)CN)C(=O)O (plate: PM8)	4580 (active)		1250
C[C@H](N)C(=O)N[C@@H](Cc1ccccc1)C(=O)O (plate: PM6)	6990 (active)		5070 (active)
N[C@@H](Cc1ccccc1)C(=O)N1CCC[C@H]1C(=O)O (plate: PM7)		11400 (active)	1.5
CC(C)C[C@H](N)C(=O)NCC(=O)O (plate: PM6)	5940 (active)	8220 (active)	4090 (active)
NC(N)=NCCC[C@H](N)C(=O)N[C@@H](CO)C(=O)O (plate: PM6)		9350 (active)	8440 (active)
CC(C)C[C@H](N)C(=O)N[C@@H](Cc1ccccc1)C(=O)O (plate: PM6)	4550 (active)		
O=C(O)[C@@H]1C[C@@H](O)CN1C(=O)[C@@H]1CCCN1 (plate: PM7)		0	0
CC(C)C[C@H](N)C(=O)N[C@@H](CC(N)=O)C(=O)O (plate: PM8)		12400 (active)	10700 (active)
NC(=O)CC[C@H](NC(=O)[C@@H](N)CCCN=C(N)N)C(=O)O (plate: PM6)		9850 (active)	9270 (active)
C[C@H](NC(=O)[C@@H](N)CCC(=O)O)C(=O)O (plate: PM8)		9190 (active)	51.5
NCC(=O)NCC(=O)N[C@@H](Cc1ccccc1)C(=O)O (plate: PM8)		9740 (active)	0
NC(N)=NCCC[C@H](N)C(=O)N[C@@H](Cc1ccc(O)cc1)C(=O)O (plate: PM6)		9840 (active)	8750 (active)
C[C@H](NC(=O)[C@@H](N)Cc1c[nH]c2ccccc12)C(=O)O (plate: PM7)		5630 (active)	744
N[C@@H](Cc1ccccc1)C(=O)N[C@@H](CCC(=O)O)C(=O)O (plate: PM8)		2920 (active)	0
CC(C)C[C@@H](N)C(=O)N[C@@H](Cc1ccc(O)cc1)C(=O)O (plate: PM8)	21.2		

SMILES	respiration area under curve [1]	respiration area under curve [2]	respiration area under curve [3]
CC[C@H](C)[C@H](N)C(=O)N[C@@H](Cc1ccc(O)cc1)C(=O)O (plate: PM6)	655		
CC(C)C[C@H](NC(=O)[C@H](CC(C)C)NC(=O)[C@@H](N)CC(C)C)C(=O)O (plate: PM8)	3090 (active)		
C[C@@H](O)[C@H](N)C(=O)N[C@@H](CC(=O)O)C(=O)O (plate: PM8)		5680 (active)	0
CC(C)C[C@H](NC(=O)[C@@H]1CCCN1)C(=O)O (plate: PM7)	5560 (active)		
N[C@@H](CO)C(=O)N1CCC[C@H]1C(=O)O (plate: PM7)		14600 (active)	0
CC(C)[C@H](NC(=O)[C@@H](N)Cc1ccccc1)C(=O)O (plate: PM8)		6870 (active)	3510 (active)
C[C@@H](O)[C@H](N)C(=O)N[C@@H](Cc1ccccc1)C(=O)O (plate: PM8)		8640 (active)	274
CC(C)C[C@H](NC(=O)[C@@H](N)CO)C(=O)O (plate: PM7)		7960 (active)	3310 (active)
C[C@@H](O)[C@H](N)C(=O)N1CCC[C@H]1C(=O)O (plate: PM7)	10700 (active)		
N[C@@H](CC(=O)O)C(=O)N[C@@H](Cc1ccccc1)C(=O)O (plate: PM6)		3070 (active)	15.5
CSCC[C@H](N)C(=O)N[C@H](C(=O)O)[C@@H](C)O (plate: PM8)		4350 (active)	211
CSCC[C@H](NC(=O)[C@@H](N)Cc1ccccc1)C(=O)O (plate: PM8)		1220	269
CC(C)C[C@H](N)C(=O)N[C@@H](C)C(=O)O (plate: PM6)		9330 (active)	7270 (active)
O=C(O)[C@H](Cc1ccc(O)cc1)NC(=O)[C@@H]1CCCN1 (plate: PM7)		12200 (active)	8430 (active)
CC(C)C[C@H](NC(=O)[C@@H](N)C(C)C)C(=O)O (plate: PM7)	7530 (active)		
CC(C)C[C@@H](N)C(=O)NCC(=O)O (plate: PM8)	0		
CC(C)C[C@H](N)C(=O)N[C@H](C(=O)O)C(C)C (plate: PM7)	10300 (active)		
CC(C)C[C@H](N)C(=O)NCC(=O)NCC(=O)O (plate: PM8)		10400 (active)	5290 (active)
CC[C@H](C)[C@H](NC(=O)[C@@H](N)C(C)C)C(=O)O (plate: PM7)		9390 (active)	842
CC(C)[C@H](N)C(=O)N[C@@H](CCCN=C(N)N)C(=O)O (plate: PM7)		14300 (active)	11700 (active)
C[C@H](N)C(=O)N[C@@H](CC(=O)O)C(=O)O (plate: PM8)		10500 (active)	2510 (active)
C[C@H](NC(=O)[C@@H](N)[C@@H](C)O)C(=O)O (plate: PM7)		10500 (active)	3130 (active)
NC(=O)CC[C@H](NC(=O)[C@@H]1CCCN1)C(=O)O (plate: PM7)		9790 (active)	1860
